High-throughput results deposited in PubChem BioAssay by National Center for Advancing Translational Sciences (NCATS).
HCMV antiviral – qHTS Assay for inhibitors of the human cytomegalovirus (HCMV) | AID 1259415, 2018 | hit rate 4.5% among 410,000 | activity change, negative = inhibition, % at 57.5 µM | HFF cells, HCMV-luciferase reporter, 72 h; active compounds read low; in the data active = activity change below about -60%; inconclusive = no clear call, values can overlap the other calls; inactive = above about -39%
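HFF cells seeded 16 h at 37C, treated with compounds, infected with luciferase-reporter HCMV at MOI 1 PFU/cell; luciferase read at 72 h post infection, normalized to buffer-only and Salinomycin controls.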
MARV entry inh – qHTS for inhibitors of binding or entry into cells for Marburg Virus; Marburg virus pseudotyped entry inhibition, cell reporter; Potency, µM (titrated, usually from 37.8 µM), without a hit: at the highest dose activity change, negative = inhibition, actives largely listed as inhibitors; hit rate 1.8% among 300,000; calls by dose curve; tested in HEK293 cells; also: potency is read from the fitted curve at half-maximal effect
VACV Venus inh – qHTS for Stage-Specific Inhibitors of Vaccinia Orthopoxvirus: Venus Reporter Primary qHTS; Potency, µM (titrated, usually from 36.5 µM), inactives show at the highest dose activity change, negative = inhibition, hits mostly inhibitors; Vaccinia virus Venus reporter expression, fluorescence; hit rate 0.46% among 330,000; calls by dose curve; tested in A549 cells; also: potency is read from the fitted curve at half-maximal effect; nearly all actives have a fitted effect of over 30% in size
Lassa entry inh – qHTS for Inhibitors of binding or entry into cells for Lassa Virus; Lassa virus pseudotype entry inhibition, cell reporter; Potency, µM (titrated, usually from 37.9 µM), without a hit: top-dose activity change, negative = inhibition, hits mostly inhibitors; hit rate 1.2% among 300,000; calls by dose curve; tested in HEK293 cells; also: potency is read from the fitted curve at half-maximal effect; nearly all actives have a fitted effect of over 50% in size
FMDV antiviral – High Throughput Screening for Foot and Mouth Disease Virus Antivirals | FMDV antiviral cell-based qHTS | Potency, µM (highest dose often 57.9 µM), inactives show at the highest dose activity change, negative = inhibition, usual class: inhibitors | hit rate 1.2% among 410,000; calls by dose curve; tested in HEK293T cells; also: read-out not given here; potency is read from the fitted curve at half-maximal effect; nearly all actives have a fitted effect of over 45% in size
Vaccinia mCherry – qHTS for Stage-Specific Inhibitors of Vaccinia Orthopoxvirus: mCherry Reporter Primary qHTS. Vaccinia virus mCherry reporter infection, fluorescence. Potency, µM (series often up to 36.5 µM), for inactives: at the highest dose activity change, negative = inhibition, actives largely listed as inhibitors. hit rate 0.63% among 310,000. AID 720579, 2013; calls by dose curve; tested in A549 cells; also: potency is read from the fitted curve at half-maximal effect; nearly all actives have a fitted effect of over 35% in size
The depositor's hits bear a star; i = inactive; ? = inconclusive; · = no result given; + = active, no number; [ ] = dose if it differs, or a comment. This is a sample that favours compounds with a hit; in the whole collection about 6.5% have one here. % is scaled to controls: 0 for no effect and ±100 for the full control effect.

SMILES	HCMV antiviral	MARV entry inh	VACV Venus inh	Lassa entry inh	FMDV antiviral	Vaccinia mCherry
CC(=O)Nc1cc(C(=O)N2CCCC(C)C2)cc2ncn(CCc3ccccn3)c12 (centres undefined)	·	·	-16%	·	-4%	i
COc1ccc(CCNc2oc(COc3ccc(Br)cc3)nc2C#N)cc1OC	-14	·	-3%	·	32µM*	-7%
CCN(CC)S(=O)(=O)c1ccc(-c2nnc(SCC(=O)N3CCc4ccccc43)o2)cc1	-87*	?	?	?	·	?
CCCNC(=O)C1CCN(S(=O)(=O)c2ccc3c(c2)CCCN3C(C)=O)CC1	6	·	1%	2%[46.1 µM]	-5%	4%
C[C@H]1CC[C@H]2C(=O)N(Cc3ccc(Cl)cc3)C[C@@H](O)CN2[C@H]1c1ccc(Br)cc1	·	-7%[14.2 µM]	·	·	·	·
Cc1c(Cl)cccc1NC(=O)Cn1cc(C(=O)C2CCCCC2)c2ccccc21	-70*	?	-26%[7.34 µM]	?	?	-26%[7.34 µM]
CC1=C(C(=O)N2CCN(c3cccc(Cl)c3)CC2)C2(CCCCC2)OC1=O	12	·	0%	2%[46.1 µM]	-29%	0%
CCOC(=O)c1c(NC(=O)CSc2nncs2)sc(C)c1-c1ccccc1	-64*	?	?	?	?	?
CCC[C@H]1[C@@H](NS(=O)(=O)c2cccc([N+](=O)[O-])c2)CC[C@@]23CCCN2C(=O)CCC[C@@H]13	18	·	·	·	·	·
CCOC(=O)CSc1nc(CC)nc2ccccc12	-16	-2%	-6%	-6%	·	-16%
O=C(N/N=C/c1ccccn1)c1cc(-c2ccncc2)nc2ccccc12	-25	?	3%	?	-18%	?
COc1cc(=O)n2c(c1C(=O)NC(C)c1ccco1)CCN(C(=O)c1ccc3c(c1)OCCO3)CC2 (centres undefined)	·	·	-6%	·	-2%	-8%
COc1cc(/C=N\Nc2nncn2N)ccc1OC(C)=O	-8	?	20µM*	?	7%	16µM*
O=C(COc1cccc(Cl)c1)Nc1ccc2c(c1)CCC2	-66*	-2%	-16%	8%	23%	-20%
CCc1ccc2c(CN3CCN(S(=O)(=O)c4cccs4)CC3)cc(=O)oc2c1	-12	?	?	2.5µM*	?	-26%
O=C(Nc1nnc(C(F)(F)F)s1)c1ccc(Br)s1	?	?	?	?	-5%	10µM*
C=CC1(O)C(OC)=CC2C(=O)C1C(c1ccccc1)C2C (centres undefined)	·	14%[14.2 µM]	·	?	·	·
O=C1C(=C2SCCCS2)CC/C1=C\c1ccc(F)cc1	-91*	2.5µM*	-7%	1.1µM*	5µM*	-13%
N#Cc1c(Nc2ccc(Cl)cc2)s[nH]c1=O	-66*	1%[46.1 µM]	-14%	1%	29%	-2%
Nc1ccc2c(c1)C=C/C2=C\c1ccccc1	·	·	-26%	·	·	-28%
CCN(CC)C(=O)CC(c1ccc(F)cc1)c1ccc(OC)cc1 (centres undefined)	-67*	-25%	-13%	-24%	-30%	-20%
O=[N+]([O-])c1ccc(/C=C/c2ccc3cccc([N+](=O)[O-])c3n2)cc1	?	?	-11%	-15%	-10%	-4%
c1ccc(CNc2nnnn2-c2ccccc2)cc1	-72*	17%	·	-13%	20%	·
O=[N+]([O-])/N=C1\NCCN1Cc1ccc(Cl)nc1	·	·	-2%	·	-8%	-2%
COc1cc2c(cc1OC)-c1cc(NC3CCCCCCC3)nc(=O)n1CC2	-17	?	-27%	14µM*	0%	-15%[1.46 µM]
SMILES	HCMV antiviral	MARV entry inh	VACV Venus inh	Lassa entry inh	FMDV antiviral	Vaccinia mCherry
O=C(N/N=C1/C[C@@H](O)[C@@H](O)[C@@H]2[C@@H]3C(=O)N(Cc4ccc5c(c4)OCO5)C(=O)[C@H]3CC[C@H]12)OCc1ccccc1	·	-2%[14.2 µM]	·	·	·	·
CCCN1C=CC(=C2C(=O)c3ccccc3C2=O)C=C1	-98*	0.21µM*	·	0.21µM*	1µM*	·
O=[N+]([O-])c1cccc2ccc(/C=C/c3ccc(F)cc3)nc12	2	1%	-22%	16%	41%	?
Cc1cc(C)n2c(Nc3ccccc3)c(-c3ccc(C)o3)nc2n1	·	·	-14%	·	·	-18%
CCSc1nc2ccccc2[nH]1	0	1%	1%	0%	20%	-18%
Cc1cc(C(=O)CCl)c(C)n1CCc1ccccc1	-100*	?	9%	?	28µM*	-14%
Cc1ccccc1Cn1nc(C)c(NC(=O)c2sc3ccccc3c2Cl)c1C	-30	?	?	-18%	32µM*	-24%
O=C(Nc1ccccc1N1CCOCC1)c1ccc([N+](=O)[O-])cc1	-101*	9%	·	-15%	-3%	·
Cc1nc2c(-c3ccccc3)cnn2c(N)c1-c1ccccc1	-91*	?	?	?	?	?
CCOc1ccc2c(c1)C(=NNC(=O)c1ccncc1)c1cc(OCC)ccc1-2	-95*	3.2µM*	6%	6.3µM*	-24%	i
c1cn(CCCNc2ncnc3sc4c(c23)CCC4)cn1	?	-17%	-16%	-1%	0%	·
CCCC(=O)N(Cc1cc(=O)[nH]c2ccccc12)c1cccc(C)c1	-6	26%	-11%	-5%	-18%	i
COC(=O)C(Nc1cc(OC)ccc1OC)(c1cccc(OC)c1)C(Nc1cc(OC)ccc1OC)c1ccc(Br)cc1 (centres undefined)	-20	·	·	·	·	·
COc1ccccc1Nc1nn2c(=O)c3ccc(C(=O)NCc4cccs4)cc3nc2s1	-97*	·	?	?	?	?
CC(=O)c1c(C)[nH]c(C(=O)OCC(=O)Nc2cccc(S(=O)(=O)N3CCCC3)c2)c1C	-65*	?	-24%	?	14µM*	-6%
CC1(C)N=C(SCC(=O)Nc2ccccc2)C(c2ccc(Cl)cc2)=N1	-66*	?	-29%	?	18µM*	?
CNC(=S)N/N=C(\C)c1ccccc1	-97*	8%	-15%	?	10%	i
CC1=C(c2ccc(Cl)cc2)S(=O)(=O)N=C1N1CCN(c2cccc(C(F)(F)F)c2)CC1	-60*	?	-28%	-23%[46.1 µM]	-15%	-30%
CCCn1c(N)c(C(=O)CSc2nc(C)cs2)c(=O)n(C)c1=O	-39	10µM*	?	-24%	0%	-1%[1.46 µM]
CN(C)C(=O)C[C@H]1C[C@@H]2c3cc(NC(=O)NC4CCCC4)ccc3O[C@@H]2[C@@H](CO)O1	-15	·	·	·	·	·
